# Data reported in the supplement of paper PMC11417369.
# The full ranking holds about 25,000 sequences; the median of “ln(normalized median fluorescence intensity)” is about 9.3, and the highest 2% start at about 10. This is one part of a sample in which the highest values are shown more often than they occur.
# Test system: PF3D7_0420300 AP2 domain 1 (GST-tagged)
# Assay: gcPBM binding intensity (ln(normalized median fluorescence intensity)); higher = stronger DNA binding
# Method in brief: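 The highest Masliner-normalised natural-log median intensity across replicate spots of either probe orientation is reported as binding intensity. GST-tagged P. falciparum DNA-binding domains expressed in E. coli were applied for 1 h to an Agilent 4 × 180k array of primer-extended double-stranded 36-bp intergenic genomic probes plus negative controls, and bound protein was detected with Alexa488 anti-GST antibody and scanned at 488 nm.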
row,Sequence,gcPBM binding intensity (ln)
1,TGAGAGTTCTCATATGCACACAAAAAACTTTCATTT [CACACA_site7898],9.28
2,ATAAATATATATTTACGTACATATTATATATATATA [XGTACX_site6172],9.27
3,ACCATACATACATACACACACACACGCATATTTATA [CACACA_site7386],10.4
4,AATATGTGAATATAATCACACACAATACGGAAACAC [CACACA_site8875],10.1
5,TTTATTTTCCAAAGGGTGCACATAGTTGAAACGATA,9.2
6,AAAAAAAATAAACACACACACATACCCATAAATATA [CACACA_site5980],10.1
7,TTGGCATACGGACACACACACACACCCAGACATATA [CACACA_site4492],10.2
8,ATGTTATAAAATATATGTACATATTTATATAAAATA [XGTACX_site5766],9.14
9,AAAAAAAAAAAGAAGGGTACATATTATATATAATAT [XGTACX_site6204],9.43
10,TTCTTACATGAGTGTACACACTTTTTTTCAGAAAAT [CACACA_site4215],9.19
11,AAAAAAAAAAAACATACACACATACATACCTATATA [CACACA_site6575],9.78
12,ATACATATATATAGGTGTACATATAATATATATATA [XGTACX_site2228],9.35
13,AAAAAAAATAAAAATAGTACTCAAAAAATTATGAAT [XGTACX_site3073],9.19
14,AGTAACTAATTAAATGCATGTCGATATATATTATAT [TGCATGCA_site1038],9.35
15,TTTTTTATTTTAATGTATTATTTTTATGTAATATAT [GTGCAC_negctrl_site391],9.23
16,GTATATATATATATATGTACTAATTAGTAGTTTACG [XGTACX_site6274],9.25
17,CATATAAAAAGACACACACACACATATATATATATA [CACACA_site940],10
18,GAATATTAAACAAACACACACACATATATATATATA [CACACA_site3382],9.78
19,CACAAATATACAAATACACACAAATATACACATATA [CACACA_site7176],9.77
20,ACATATAAAATGTATACACACAAATATTACAGAGAT [CACACA_site4920],9.8
21,AATAAACATATATACACACACAAAAAAAAAAACATA [CACACA_site424],10.2
22,GAATAAAAAATTGGCACACATAAATATATGGATATA [CACACA_site3047],9.46
23,TATCATTTCATATCAAGTACAAACATTTTACATATA [XGTACX_site5307],9.12
24,TATATAACTGTCTTCACACACACATATAAATAAATA [CACACA_site7317],9.77
25,ATTATGCACCAACACACACACACACCCCTAAAAAAT [CACACA_site2568],10.3
